Data taken from PubChem BioAssay (NCI).
Where “and” joins values, the source holds several entries; their conditions need not be identical. Equal entries are not always repeated. This is part of a sample that, as a whole, favours compounds with a hit. Of some 79,000 tested, about 15% had one in any assay. Rule as the data show it: active = growth inhibition above about 70%; inactive = the rest.

Experiments:
[1] = NCI Yeast Anticancer Drug Screen. Data for the mec2-1 strain (AID 157); conditions: S. cerevisiae mec2-1 strain, stronger effect = higher value
Procedure, shortened: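 Yeast mec2-1 mutant treated with compound. Readout: growth inhibition vs vehicle controls.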

[2] = NCI Yeast Anticancer Drug Screen. Data for the sgs1 mgt1 strain (AID 161);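 also: 0% = growth of cultures given vehicle only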; conditions: S. cerevisiae sgs1 mgt1 strain, stronger effect = higher value
Procedure, shortened: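 Read-out: growth inhibition vs vehicle controls. Cells: mutant yeast strain deficient in DNA damage repair.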

[3] = NCI Yeast Anticancer Drug Screen. Data for the cln2 rad14 strain (AID 165);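 also: 0% = growth equal to vehicle treated cultures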; conditions: S. cerevisiae cln2 rad14 strain, stronger effect = higher value
Procedure, shortened: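 cln2 rad14 yeast strain; compound exposure; growth inhibition read vs vehicle controls.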

[4] = NCI Yeast Anticancer Drug Screen. Data for the bub3 strain (AID 167); conditions: S. cerevisiae bub3 mutant strain, stronger effect = higher value
Procedure, shortened: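 Inhibition values come from growth of compound-treated mutant yeast normalised to vehicle-treated controls.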

[5] = NCI Yeast Anticancer Drug Screen. Data for the mlh1 rad18 strain (AID 175); conditions: S. cerevisiae mlh1 rad18 strain growth inhibition, stronger effect = higher value
Procedure, shortened: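 Yeast w/ defined DNA-repair lesions; compound exposure; growth vs vehicle controls → % inhibition.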

[6] = NCI Yeast Anticancer Drug Screen. Data for the rad50 strain (AID 155);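 also: 0% = growth of vehicle-only cultures of the same strain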; conditions: S. cerevisiae rad50 strain growth inhibition, stronger effect = higher value; at 50.0 µM unless noted
Procedure, shortened: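 A DNA repair-deficient yeast mutant serves as the test organism; compound-induced growth inhibition is calculated against vehicle-treated cells.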

[7] = at 5.0 µM (retest, dose inferred, filed as 0.5)
[8] = at 50.0 µM (retest, dose inferred, filed as 5.0)

Measured: growth inhibition

CN(C)c1ccc(/C=C/C=C2\C=Cc3ccccc32)cc1
inactive: [1]; at 50.0 µM unless noted -17.9% | [2]; at 50.0 µM unless noted -6% | [3]; at 50.0 µM unless noted -26.2% | [4]; at 50.0 µM unless noted -0.25% | [5]; at 50.0 µM unless noted -2.75%

C/C(=N\N/C=N/S(=O)(=O)c1ccccc1)c1ccccc1
inactive: [1]; at 50.0 µM unless noted 4.55% | [2]; at 50.0 µM unless noted -6.35% | [3]; at 50.0 µM unless noted 5.6% | [4]; at 50.0 µM unless noted 0.55% | [5]; at 50.0 µM unless noted -1.55%

O=C(O)c1cc(C(=O)C(=O)c2cc(C(=O)O)c(O)c3ccccc23)c2ccccc2c1O
inactive: [1]; at 50.0 µM unless noted -25.4% | [2]; at 50.0 µM unless noted -7.15% | [3]; at 50.0 µM unless noted -0.4% | [5]; at 50.0 µM unless noted -19.4%

CN(CCO)c1ccccc1
inactive: [1]; at 50.0 µM unless noted -14.8% | [2]; at 50.0 µM unless noted -40.4% | [3]; at 50.0 µM unless noted -17.9% | [4]; at 50.0 µM unless noted -48.4% | [5]; at 50.0 µM unless noted -8%

CN(C)CC1CCCCCC(CN(C)C)C1=O (centres undefined)
inactive: [1]; at 50.0 µM unless noted 8.3% and 2.75% | [2]; at 50.0 µM unless noted -1.85% and 25.9% | [4]; at 50.0 µM unless noted -10.4% and -1.65% | [5]; at 50.0 µM unless noted 16.8% and 12.9%

O=c1oc2ccccc2c(O)c1Cc1ccccc1Cc1c(O)c2ccccc2oc1=O
inactive: [1]; at 50.0 µM unless noted 4.65% | [2]; at 50.0 µM unless noted -13.2% | [3]; at 50.0 µM unless noted 10.9% | [4]; at 50.0 µM unless noted -19.9% | [5]; at 50.0 µM unless noted 65%

N#CC(C(=O)NN)C1CCCCC1 (centres undefined)
inactive: [1]; at 50.0 µM unless noted -22% | [2]; at 50.0 µM unless noted -2.95% | [3]; at 50.0 µM unless noted -0.1% | [4]; at 50.0 µM unless noted -33.8% | [5]; at 50.0 µM unless noted -11.7%

N#Cc1nc(C2CC2)oc1N
inactive: [1]; at 50.0 µM unless noted -2.65% | [2]; at 50.0 µM unless noted -22.9% | [3]; at 50.0 µM unless noted 0.35% | [4]; at 50.0 µM unless noted -25.2% | [5]; at 50.0 µM unless noted 1.65%

CC(C)NC(=O)OCc1c(COC(=O)NC(C)C)c(-c2ccccc2)n(C)c1-c1ccccc1
inactive: [1]; at 50.0 µM unless noted 2.05% | [2]; at 50.0 µM unless noted 6.05% | [3]; at 50.0 µM unless noted -5.7% | [4]; at 50.0 µM unless noted 1.85% | [5]; at 50.0 µM unless noted 32.8%

CC(=O)c1cccc(NC(=O)Oc2cc(=O)oc3ccccc23)c1
inactive: [1]; at 50.0 µM unless noted 19.3% | [2]; at 50.0 µM unless noted 12.4% | [3]; at 50.0 µM unless noted -4.6% | [4]; at 50.0 µM unless noted 38.2% | [5]; at 50.0 µM unless noted 29.5%

Cc1nnc(-n2cccc2)s1
inactive: [1]; at 50.0 µM unless noted -18.9% | [2]; at 50.0 µM unless noted -5.3% | [3]; at 50.0 µM unless noted -3.55% | [4]; at 50.0 µM unless noted -4.1% | [5]; at 50.0 µM unless noted 3.25%

CC(O)C(=O)NC1CCCCC1 (centres undefined)
inactive: [2]; [7] 1% | [2]; [8] 12% | [3]; [7] 1% | [3]; [8] 3% | [4]; [7] 2% | [4]; [8] -4% | [5]; [7] 3% | [5]; [8] 17%

CCOC(=O)c1ccc(N=Cc2ccc(N(CCC#N)CCC#N)cc2)cc1
inactive: [1]; at 50.0 µM unless noted 1.65% | [2]; at 50.0 µM unless noted -7.25% | [3]; at 50.0 µM unless noted 3.7% | [5]; at 50.0 µM unless noted -7.45%

CCOc1ccccc1N1CCN(CC(O)CSc2ccccc2)CC1 (centres undefined)
inactive: [1]; at 50.0 µM unless noted -9.25% | [2]; at 50.0 µM unless noted -6.2% | [3]; at 50.0 µM unless noted -33.6% | [4]; at 50.0 µM unless noted 4.95% | [5]; at 50.0 µM unless noted -2.65%

COC(=O)/C=C(\C(=O)OC)N1CCCCC1
inactive: [6] 1.55% | [2]; at 50.0 µM unless noted -6.55% | [3]; at 50.0 µM unless noted -29.9% | [5]; at 50.0 µM unless noted -23.1%

CC(=O)c1cccc(NC(=O)CCCCCCCCC(=O)Nc2cccc(C(C)=O)c2)c1
inactive: [6] -5.7% | [2]; at 50.0 µM unless noted -1.55% | [3]; at 50.0 µM unless noted -49.5% | [4]; at 50.0 µM unless noted -1.2% | [5]; at 50.0 µM unless noted 2.95%

OCC1C(CO)C2CC1C1N=NN(c3ccccc3)C21 (centres undefined)
inactive: [1]; at 50.0 µM unless noted 4.3% | [2]; at 50.0 µM unless noted 8.25% | [3]; at 50.0 µM unless noted -11.9% | [4]; at 50.0 µM unless noted -0.35% | [5]; at 50.0 µM unless noted -13.3%

O=c1ccn(C2OC(COC3CCCCO3)C(OC3CCCCO3)C2OC2CCCCO2)c(=O)n1-c1ccccc1 (centres undefined)
inactive: [1]; at 50.0 µM unless noted -4.8% | [2]; at 50.0 µM unless noted 10.1% | [3]; at 50.0 µM unless noted -1.4% | [4]; at 50.0 µM unless noted -2.65% | [5]; at 50.0 µM unless noted 5.25%

O=S(=O)(O)c1ccc(Nc2ccccc2)cc1
inactive: [1]; at 50.0 µM unless noted -38.8% and -24.1% | [2]; at 50.0 µM unless noted -11% | [3]; at 50.0 µM unless noted -18.3% | [4]; at 50.0 µM unless noted 2% | [5]; at 50.0 µM unless noted -20.9% and 6.2%

CC(=O)OC(OC(C)=O)c1ccccc1
inactive: [1]; at 50.0 µM unless noted 12.2% | [2]; at 50.0 µM unless noted -3.4% | [3]; at 50.0 µM unless noted 16% | [4]; at 50.0 µM unless noted 5% | [5]; at 50.0 µM unless noted 11.7%

N=C(N)c1ccc(NC(=S)Nc2ccc(C(=N)N)cc2)cc1
inactive: [1]; at 50.0 µM unless noted 21.3% | [2]; at 50.0 µM unless noted 32.1% | [3]; at 50.0 µM unless noted 7.35% | [4]; at 50.0 µM unless noted 16.4% | [5]; at 50.0 µM unless noted 31.8%

c1c[nH]c(CN2CCOCC2)n1
inactive: [1]; at 50.0 µM unless noted -28.9% | [2]; at 50.0 µM unless noted -43.4% | [3]; at 50.0 µM unless noted 2.5% | [4]; at 50.0 µM unless noted -38.9% | [5]; at 50.0 µM unless noted -5.15%

[N-]=[N+]=Nc1c2c(nc3ccccc13)CCCC2
inactive: [1]; at 50.0 µM unless noted -10.2% | [2]; at 50.0 µM unless noted -21.4% | [3]; at 50.0 µM unless noted -51.1% | [4]; at 50.0 µM unless noted 0.3% | [5]; at 50.0 µM unless noted -4.4%

Clc1ccc(N=Nc2nc3ccccc3nc2N=Nc2ccc(Cl)cc2Cl)c(Cl)c1
inactive: [1]; at 50.0 µM unless noted -4.6% | [2]; at 50.0 µM unless noted -13.2% | [3]; at 50.0 µM unless noted 3.25% | [4]; at 50.0 µM unless noted -5.75% | [5]; at 50.0 µM unless noted 0.55%

NN1CCOC(c2ccccc2)C1 (centres undefined)
inactive: [1]; [7] 11% | [1]; [8] 24% | [2]; [7] 7% | [2]; [8] 49% | [3]; [7] 0% | [3]; [8] 4% | [4]; [7] 34% | [4]; [8] 61% | [5]; [7] -12% | [5]; [8] 28%
